Glyco luc inh: blocks N-linked glycosylation in D54 reporter cells. reporter increase, % at 12.5 µM. 360,000 compounds, 0.23% hits. D54 ERlucT glycosylation luciferase reporter, 24 h; percent of 100 nM tunicamycin response;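 active = mean luciferase reporter signal, scaled so untreated is 0 and the glycosylation-blocking control 100, at or above a set limit in every replicate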;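 also: luciferase carries N-glycosylation sites so blocking glycosylation raises the light; 0% = median of neutral control wells and 100% = median of 100 nM tunicamycin wells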
ARNT TACC3 PPI: ARNT/TACC3 interaction disruption | AID 623870 | 390,000 compounds, 0.66% hits | AlphaScreen His-ARNT PAS-B/GST-TACC3 binding, luminescence; TACC3 fragment carries E629A point mutation | inhibition, % at 9.99 µM | Q9Y6A5;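 active = mean inhibition of replicates at least 50% and at least half of replicates each reaching 50%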;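 also: 0% = complete ARNT plus TACC3 wells and 100% = ARNT alone without TACC3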
Vif imaging: HIV Vif inhibition; HEK293T cells, Vif self-association by quenched fluorescence, imaging, 24 h; inhibition, % at 7.49 µM; 340,000 compounds, 0.35% hits; in the data active = inhibition above about 50%, passing the limit was not always enough
H9c2 protect: protects H9c2 cardiomyocytes from peroxide injury. H2O2 injury protection, ATPLite, 2 h. protection from H2O2 cell death, % at 20 µM. 360,000 compounds, 0.63% hits;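 active = compounds giving at least 50% protection of heart cells from peroxide-induced death in the single-dose screen, raw or plate-pattern-corrected value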;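 also: 0% = DMSO wells with peroxide and 100% = DMSO wells without peroxide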
aDG glyco act: increases alpha dystroglycan glycosylation. Pro5-aDG cells, alpha-DG glycosylation AlphaScreen (IIH6); 0% Pro5, 100% B10-LARGE cell signal. activation, % at 10 µM. 360,000 compounds, 0.22% hits;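 active = activation of at least 8% versus controls, or a plate z-score of at least 8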;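 also: Pro5 are CHO cells carrying HIG-tagged alpha-DG that lacks glycosylation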
* marks the source's active call; other numbers are inactive results; x = no result shown; + = active, no number; ! = not confirmed by another sample. The list is not random: actives were taken first. Their share in the collection is about 1.7%.

SMILES | Glyco luc inh | ARNT TACC3 PPI | Vif imaging | H9c2 protect | aDG glyco act
CC(C)(C)c1ccc(C(=O)NCCCn2ccnc2)cc1 | -1 | + | -14 | 5 | 0
C[C@H]1CN([C@@H](C)CO)C(=O)c2cc(NC(=O)CCN3CCOCC3)ccc2O[C@H]1CN(C)C(=O)Nc1ccccc1 | x | -21 | x | x | x
CN1[C@@H]2c3ccc(-c4cncnc4)c(=O)n3C[C@@H]2[C@@H](CO)[C@@H]1C(=O)NC1Cc2ccccc2C1 | x | 0 | x | x | x
C[C@@H]1CN([C@H](C)CO)C(=O)c2cc(NS(C)(=O)=O)ccc2O[C@H]1CN(C)Cc1ccc2c(c1)OCO2 | x | -1 | x | x | x
C[C@@H]1CN([C@@H](C)CO)C(=O)c2cc(/C=C/c3ccccc3)cnc2O[C@@H]1CN(C)C(=O)C1CCCCC1 | x | 2 | x | x | x
C[C@@H]1CN([C@H](C)CO)S(=O)(=O)c2ccc(Br)cc2O[C@@H]1CN(C)C(=O)c1cnccn1 | x | 2 | x | x | x
COc1ccc(COc2cc(-c3cccc(OC)c3)nc3ccc(NC(=O)c4cccnc4)cc23)cc1 | -7 | 9 | -5 | 91* | -1
NC(=O)c1oc2ccccc2c1NC(=O)c1ccco1 | 5 | 12 | -5 | 72* | 0
CCCC#Cc1cnc2c(c1)C(=O)N([C@H](C)CO)C[C@@H](C)[C@H](CN(C)C(=O)Nc1ccccc1F)O2 | x | 1 | x | x | x
CCCN(CCC)S(=O)(=O)c1ccc(C(=O)Nc2ccc(OCC(=O)N3CCOCC3)cc2)cc1 | 40* | 3 | -13 | 0 | 0
COc1ccc(CCNC(=O)C(=O)NCC2CCCN2S(=O)(=O)c2ccccc2)cc1OC (stereo not given) | -1 | -2 | -4 | 74* | -1
COc1ccc2[nH]c(=O)c(CN(Cc3nnnn3Cc3ccc(F)cc3)CC3CCCO3)cc2c1 (stereo not given) | 1 | 2 | 22 | 32 | 0
COCCn1c(=NC(=O)C2COc3ccccc3O2)sc2cc(S(N)(=O)=O)ccc21 (stereo not given) | -4 | -4 | x | 13 | 0
O=C1/C(=C/c2ccc(N3CCCC3)cc2)NC(=S)N1C1CC1 | 1 | -1 | 54* | -13 | 0
Cc1ccc2cc(CN(CC3CCCO3)C(=O)NC3CCCCC3)c(=O)[nH]c2c1C (stereo not given) | -1 | 2 | -13 | 1 | 0
Nc1nc2ccc(C(=O)NCCOC(=O)C3CCCCC3)cc2s1 | 1 | 66* | 2 | 2 | 0
COc1cccc(-c2ccc3c(c2)[C@@H]2[C@@H](CCN2S(=O)(=O)c2cn(C)cn2)[C@@H](CO)N3)c1 | x | + | x | x | x
Cc1noc(C)c1NC(=O)N(C)C[C@H]1OCCCC[C@@H](C)Oc2ccc(NC(=O)Nc3ccccc3)cc2C(=O)N([C@H](C)CO)C[C@@H]1C | x | -10 | x | x | x
COC(=O)c1cc(OC)c(OC)cc1NC(=O)CCc1ccc(C)o1 | -1 | 9 | 0 | 0 | 0
Cc1cccc(NC(=O)CSc2nc3ccccc3c3nc(CCc4c(C)n[nH]c4C)nn23)c1 | -1 | -8 | 4 | 40 | 0
COc1cc(N=c2oc3c(C)ncc(CO)c3cc2C(N)=O)cc(OC)c1OC | 0 | 35* | -4 | 24 | 0
C[C@H](CO)N1C[C@H](C)[C@@H](CN(C)C(=O)CCC(F)(F)F)OCCCC[C@H](C)Oc2ccc(NC(=O)CCCN(C)C)cc2C1=O | x | 25* | x | x | x
CC(=NNC(=O)c1cc(C)oc1C)c1ccc(Br)s1 | -1 | 7 | 52* | 1 | 0
O=C(C[C@@H]1CC[C@H]2[C@@H](COC[C@H](O)CN2CCC(F)(F)F)O1)N1CCC(Cc2ccccc2)CC1 | x | -6 | x | x | x
COc1ccccc1CNC(=O)C[C@@H]1C[C@@H]2c3cc(NC(=O)C4CCOCC4)ccc3O[C@@H]2[C@H](CO)O1 | x | -2 | x | x | x
SMILES | Glyco luc inh | ARNT TACC3 PPI | Vif imaging | H9c2 protect | aDG glyco act
CNc1cc(C(F)(F)F)nc(-c2ccccn2)n1 | 0 | 28 | 6 | 0 | 0
O=C(CCc1nc2ccccc2c(=O)[nH]1)NCCN1C(=O)S/C(=C\c2ccc(OC(F)F)cc2)C1=O | 0 | 1 | -1 | 69* | 0
Nc1nc(CN2CCN(c3ccccn3)CC2)nc(Nc2ccc(F)cc2)n1 | 0 | 15 | 3 | 17 | 0
COc1cc(NC(=O)c2ccc(F)cc2)ccc1NC(=O)c1cc2ccccc2o1 | -2 | -3 | 1 | -3 | 0
CC(C)NC(=O)Nc1ccc2c(c1)C(=O)N([C@H](C)CO)C[C@@H](C)[C@H](CN(C)S(=O)(=O)c1ccc(F)cc1)OCCCC[C@H](C)O2 | x | -2 | x | x | x
CCOc1ccc(N2C(=O)Nc3ccccc3C2(O)C(=O)N2CCN(c3ccccn3)CC2)cc1 (stereo not given) | 27* | -2 | -2 | 5 | 0
CCC(=O)N(C1=C(NC)C(=O)c2ccccc2C1=O)C(C)C | 6 | 16 | 0 | -8 | 1
CN(C)CC#Cc1ccc([C@@H]2[C@@H](CO)N3CCCCN(S(=O)(=O)c4ccccc4F)C[C@H]23)cc1 | x | -1 | x | x | x
O=C1CCCC2=C1C1(CCCCC1)N=C(Nc1nc3ccccc3o1)N2 | 47* | -6 | -2 | -10 | 0
CNC[C@@H]1OCCCC[C@@H](C)Oc2ccc(NC(=O)c3ccccc3)cc2C(=O)N([C@@H](C)CO)C[C@@H]1C | x | -3 | x | x | x
COc1cccc(C(=O)Nc2ccc3c(c2)C(=O)N(C)C[C@H](OC)[C@@H](C)CN(C(=O)C2CCCC2)[C@H](C)CO3)c1 | x | -42 | x | x | x
COc1ccc2c(c1)-c1nc(/N=C/c3ccccc3O)sc1CC2 | 1 | 10 | -7 | -4 | 0
Cc1ccccc1/C=N/Nc1ncnc2nc[nH]c12 | 1 | 29 | 22 | 1 | 0
CCN(CC)c1ccc(/C=N/NC(=O)c2c(Cl)cnn2C)c(O)c1 | -12 | 66* | -10 | 40 | 2
C=CCNC(=S)NNC(=O)C(CCCC)CC(C)O (stereo not given) | -1 | -4 | -1 | 5 | 5
CC(C)N1CCc2c(sc(NC(=O)c3cc4cc([N+](=O)[O-])ccc4s3)c2C(N)=O)C1 | -17 | 7 | 80* | -26 | 4
Nc1c(C(=O)NC2CCCC2)c2nc3ccccc3nc2n1/N=C/c1ccco1 | 2 | -7 | -2 | 50* | 0
Nc1c2ccccc2nc2ccccc12 | 33*! | 9 | -7 | -5 | 0
Cc1ccc(C(=O)NC(=C(Cl)Cl)S(=O)(=O)c2ccc(Cl)cc2)cc1 | 54* | -3 | 10 | -10 | 0
O=C(NCC[C@@H]1CC[C@H](NC(=O)C2CCCC2)[C@H](CO)O1)c1ccc(F)cc1 | x | -14 | x | x | x
COc1ccc(NC(=O)N(C)C[C@H]2Oc3c(NS(=O)(=O)c4ccc(OC)cc4)cccc3C(=O)N([C@@H](C)CO)C[C@@H]2C)cc1 | x | 1 | x | x | x
CCCC(=O)Nc1ccc2c(c1)C(=O)N(C)[C@@H]1CC[C@H](CC(=O)N3CCc4ccccc4C3)O[C@H]1CO2 | x | 2 | x | x | x
CCCNC(=O)C[C@@H]1CC[C@H]2[C@H](COc3ccc(NC(=O)c4cccs4)cc3C(=O)N2C)O1 | x | 0 | x | x | x
O=[N+]([O-])c1ccc(O)c(/C=N/Nc2nc3ccccc3[nH]2)c1 | -9 | 83* | 1 | 35 | 1

Source: PubChem BioAssay
